Among all 420,000 compounds or so, about 64,000 (15%) were called active. Inconclusive results (about 27%) are left out. Not all results are given here. Values without a mark were called inactive. Calls follow the shape of the dose curve; as a rule, active = well fitted inhibition curve with a large enough effect; inconclusive = small, poorly fitted or top-dose-only effect; inactive = flat fitted curve, though single readings scatter.
assay: qHTS for Inhibitors of human tyrosyl-DNA phosphodiesterase 1 (TDP1): qHTS in cells in absence of CPT; settings: DT40 Tdp1-/- hTDP1 cells, no CPT, ATP luminescence, 48 h; activity change, negative = growth inhibition: at 46.2 µM (top of the series); also: nearly all actives have a fitted effect of over 55% in size
Method in brief: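 Readout: luminescence from CellTiter-Glo after 30 min in the dark at RT. Cells: DT40 Tdp1-/- with stable hTDP1, 400/well. Exposure: compounds alone, ≥48 hr, 37 °C.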
% is scaled to controls: 0 for no effect and ±100 for the full control effect; potency is read from the fitted curve at half-maximal effect.

| SMILES | Potency | activity change, negative = growth inhibition |
| --- | --- | --- |
| Cc1cc(C(F)(F)F)nn1-c1nc(-c2ccco2)cc(C(F)(F)F)n1 | – | -10.8% |
| O=C(NCCCN1CCOCC1)c1cnn2c(-c3ccccc3)cc(-c3ccccc3)nc12 | 20.6 µM (active) | – |
| C[C@H](NC(=O)C1CC(=O)N(c2ccc3c(c2)OCCO3)C1)C(=O)N1CCC(C(=O)O)CC1 (stereo partly drawn) | – | 17.9% |
| Cc1ccn(CC(=O)NC2CCCN(Cc3ccccc3F)C2)n1 (stereo not drawn) | – | -0.51% |
| COc1ccccc1N1CCN(C(CNC(=O)C(=O)NCc2ccc(C)cc2)c2cccnc2)CC1 (stereo not drawn) | 2.06 µM (active) | – |
| COc1ccc(Oc2ncc3nc(C)c(=O)n(-c4ccccc4)c3n2)cc1 | – | -12.7% |
| Cc1n[nH]c(=O)n1-c1ccc(Oc2ccccc2)cc1 | – | -0.778% |
| COc1cc(CNc2ncn[nH]2)ccc1OCc1ccccc1C | – | -14.2% |
| Cn1c(C(=O)O)ccc1S(=O)(=O)N(Cc1ccccc1)Cc1ccccc1 | – | 1.26% |
| Nc1nc(/C(=C/CC(=O)O)C(=O)N[C@@H]2C(=O)N3C(C(=O)O)=CCS[C@H]23)cs1 | – | 2.06% |
| COc1cc2[nH]c(=O)n(CCC(=O)NC3CCN(Cc4ccccc4)CC3)c(=O)c2cc1OC | – | 5.02% |
| CCc1ccc(CNC(=O)c2cc3c(=O)n(CC)c4ccccc4c3s2)cc1 | 29.1 µM (active) | – |
| Cc1ccsc1C(=O)OCC(=O)Nc1cccc(F)c1 | – | 0.675% |
| Cc1cc(C)cc(Oc2nc3c(C)cccn3c(=O)c2/C=C(\C#N)C(=O)NC2CCS(=O)(=O)C2)c1 (stereo not drawn) | 13 µM (active) | – |
| NC(=O)c1cc(-c2cccnc2)nc2ccc(Br)cc12 | – | -13.9% |
| CC[C@]12c3[nH]c4cc(CCC(=O)N(C)C)ccc4c3CCN1C(=O)[C@@H](CC(=O)NCCCn1ccnc1)C[C@@H]2C(=O)N1CCN(C(=O)C2CC2)CC1 | – | 0.652% |
| CCOC(=O)c1[nH]c(C)c(CCC(=O)NCc2ccccc2C)c1C | – | -8.09% |
| CCc1ccc(NC(=O)Cn2c(=O)n(CCC(=O)NCc3ccc4c(c3)OCO4)c(=O)c3ccccc32)cc1 | 9.2 µM (active) | – |
| COc1ccccc1NC(=O)C[n+]1ccccc1 | – | -2.16% |
| CCOC(=O)N1CCN(Cc2oc(CO)cc(=O)c2O)CC1 | – | 3.91% |
| CN(C)C(=O)c1ccc2c(c1)C1C3CCC(C3)C1C(c1ccccc1)N2 (stereo not drawn) | 18.4 µM (active) | – |
| Cc1ccccc1-c1nc(C#N)c(NCc2ccco2)o1 | – | -18.2% |
| CS(=O)(=O)c1ccc(C(=O)NNC(=O)c2cccs2)cc1 | – | 16.7% |
| COc1ccc(N2CCN(C(=O)[C@@H](NC(=O)c3cc(OC)cc(OC)c3)C(C)C)CC2)cc1 | 8.2 µM (active) | – |
| O=C(CN1CCN(S(=O)(=O)c2cccc(Cl)c2)CC1)N1CCCCC1 | – | 1.53% |
| Cc1ccc(NC(=S)NCc2ccccc2Cl)c(C)c1 | 20.6 µM (active) | – |

| SMILES | Potency | activity change, negative = growth inhibition |
| --- | --- | --- |
| O=C(Cc1ccc(S(=O)(=O)N2CCOCC2)s1)N1CCN(c2ccc(C(F)(F)F)cc2[N+](=O)[O-])CC1 | 9.2 µM (active) | – |
| CCn1c(C(C)NC(=O)c2ccc(C)cc2)n[nH]c1=S (stereo not drawn) | – | -9.48% |
| C=CCNC(=O)/C(=C\c1cccc([N+](=O)[O-])c1)NC(=O)c1ccccc1 | – | 2.93% |
| Cc1cc(S(=O)(=O)NCc2ccccn2)c(Cl)cc1Cl | – | -22.2% |
| CC(C)(C)OC(=O)N/N=C/c1cn(-c2ccccc2)nc1-c1cccnc1 | – | -26.1% |
| CCOc1ccccc1NC(=O)C1CCN(S(=O)(=O)c2c(C)nn(C)c2C)CC1 | – | -18.3% |
| CN(C)N(C)C(=O)C(O)(c1ccccc1)c1ccccc1 | – | -0.464% |
| CCn1c(CNC(=O)c2ccccc2)nnc1SCC(=O)N1CCN(c2ccccc2)CC1 | – | -18.4% |
| O=C1CN(C(=O)COC(=O)c2cnc(Cl)c(Cl)c2)c2ccccc2N1 | – | -4.12% |
| O=C(Oc1cccc(NC2=NS(=O)(=O)c3ccccc32)c1)c1ccncc1 | – | -0.45% |
| N#CCC(=O)N/N=C/c1cn(Cc2ccc3ccccc3c2)c2ccccc12 | 14.6 µM (active) | – |
| COC(=O)CCSc1nccn1Cc1ccccc1 | – | 3.41% |
| Cc1cc(C)c(S(=O)(=O)c2ccccc2)c(OC(=O)c2c(F)cccc2Cl)n1 | – | -16.8% |
| CCCNC(=O)c1cc(C2CCCN(C(=O)c3ccc4c(c3)CCO4)C2)on1 (stereo not drawn) | – | 6.81% |
| CCOC(=O)CSc1nnc(CNC(=O)Cc2ccccc2)n1-c1ccccc1OC | – | -11.6% |
| Cc1cc(C(=O)CCC(=O)NNC(=O)c2ccccc2O)c(C)s1 | – | -27.6% |
| CCN(CC)S(=O)(=O)c1cccc(C(=O)NCC(=O)OCC(=O)NCc2ccccc2)c1 | – | -25.2% |
| Cc1ccc(CNC(=O)CCC(=O)N2CC(C)Sc3ccccc32)cc1 (stereo not drawn) | – | -18% |
| O=C(Nc1ccnc(-c2ccncc2)n1)c1cccs1 | – | 11% |
| O=C1C(c2ccccn2)=[N+]([O-])c2ccccc21 | – | -7.8% |
| Cc1ccc(NCc2n[nH]c(=S)n2-c2ccccc2)cc1Cl | – | -9.32% |
| Cc1ccc(S(=O)(=O)N2CCCCC2)cc1NC(=O)CCNC(=O)c1ccccc1Cl | – | -27.7% |
| CN(CC(=O)Nc1ccccc1[N+](=O)[O-])Cc1ccc(Br)cc1 | – | -15.4% |
| Cc1cc([N+](=O)[O-])c(=O)[nH]c1C | – | -2.5% |
| CCOc1ccc(C(=O)NC(=S)Nc2ccc(NC(=O)C(C)C)cc2)cc1[N+](=O)[O-] | – | 5.95% |
| CCC(Oc1ccccc1)C(=O)OCC(=O)Nc1c(C)nn(-c2ccccc2)c1C (stereo not drawn) | – | -13.4% |

| SMILES | Potency | activity change, negative = growth inhibition |
| --- | --- | --- |
| COc1ccc(C(=O)n2nc(-c3ccc(C)cc3)nc2N)cc1OC | 10.3 µM (active) | – |
| Cc1ccc(N2C(=O)C3C(c4ccccc4)(C2=O)C3(c2ccccc2)c2ccccc2)cc1 (stereo not drawn) | 13 µM (active) | – |
| Cn1c(-c2ccccc2)c[n+]2c1CCCCC2 | – | 0.0239% |
| O=S(=O)(c1ccc(Cl)cc1)c1nc(-c2ccccc2F)oc1NCCN1CCOCC1 | – | -28.5% |
| Cc1ccc(NC(=O)OCc2cncs2)cc1 | – | -3.53% |
| N/C(=N\OC(=O)CCCC(=O)O)c1ncc(C(F)(F)F)cc1Cl | – | -2.03% |
| CC(=O)NC1=NN(C(C)=O)C(C)(CCS(=O)(=O)c2ccc(Cl)c(Cl)c2)S1 (stereo not drawn) | – | -7.08% |
| CC(=O)Nc1ccc(N2C(=O)C3C4C=CC(CC4)C3C2=O)cc1 (stereo not drawn) | – | 1.9% |
| Cc1ccc(Cn2c(C)nc3c(c2=O)c2nc4ccccc4nc2n3Cc2ccco2)cc1 | 23.1 µM (active) | – |
| O=C(CCc1ccccc1)NNC(=O)c1ccc(Br)cc1 | – | -26.7% |
| CCO[C@H]1OC(C(=O)O)=C[C@@H](C2CCCCC2)[C@@H]1CCCO | – | 4.26% |
| O=C(OC1CC2CC1[C@H]1CCCCN1C2=O)N1CCOCC1 (stereo partly drawn) | – | -7.39% |
| Cc1cc(C)c(S(=O)(=O)Nc2c(C)n(C)n(-c3ccccc3)c2=O)cc1[N+](=O)[O-] | – | -2.01% |
| CCOc1cc(C2C(C(=O)Nc3ccc(OC)cc3)=C(C)Nc3nc(SC)nn32)ccc1O (stereo not drawn) | – | -2.38% |
| COc1cccc2c(=O)n(CC(=O)N3CCCCCC3)ccc12 | – | -8.15% |
| O=C1/C(=C\c2cccnc2)CN(Cc2ccccc2)C/C1=C\c1cccnc1 | 1.64 µM (active) | – |
| Cc1cc(C)cc(OCC(=O)Nc2nc3ccc([N+](=O)[O-])cc3s2)c1 | – | -24.8% |
| COCCNC(=O)CCCn1c(=O)c2ccccc2n(Cc2cccc([N+](=O)[O-])c2)c1=O | – | 6.9% |
| CCc1ccc(S(=O)(=O)Nc2ccc(C)c(NS(C)(=O)=O)c2)cc1 | – | -1.78% |
| COc1ccc(N2CC(NS(=O)(=O)c3ccc4ccccc4c3)CC2=O)cc1 (stereo not drawn) | 23.1 µM (active) | – |
| Cc1cc(C)cc(Oc2c(C(F)(F)F)oc3cc(OCC(=O)O)ccc3c2=O)c1 | – | -19% |
| CCN(CC(=O)NC1CCS(=O)(=O)C1)c1nc(-c2cccnc2)nc2ccccc12 (stereo not drawn) | – | -19.4% |
| COC(=O)c1cc(C(=O)NC(C)C2CC3CCC2C3)cc([N+](=O)[O-])c1 (stereo not drawn) | 20.6 µM (active) | – |
| CC1(C)CC(=O)C=C(N2CCCC2)C1 | – | -1.76% |
| Cc1ccsc1C1C(C#N)=C(N)OC2=C1C(=O)CC(C)C2 (stereo not drawn) | – | 11.3% |
| Cc1ccc(S(=O)(=O)N2CCCCC2)cc1C(=O)N1CCN(CCO)CC1 | – | 17.8% |

| SMILES | Potency | activity change, negative = growth inhibition |
| --- | --- | --- |
| COc1ccc(F)cc1C(=O)C1CCCN(C(=O)CCc2ccccn2)C1 (stereo not drawn) | 18.4 µM (active) | – |
| Cc1ccccc1CN1C(=O)CSCC1(C)C(=O)Nc1c(C)cccc1C (stereo not drawn) | – | -2.46% |
| Cn1c(SCc2c(F)cccc2Cl)nnc1-c1cnccn1 | – | -18.6% |
| N#Cc1ccccc1NC(=O)c1cccc(COc2ccc(Cl)cc2Cl)c1 | – | -7.54% |
| Cc1cccc(C)c1NC(=O)CN(C)C(=O)CCC(=O)c1ccccc1 | – | 6.97% |
| O=C(Nc1ccccc1)/C(=C\c1ccco1)NC(=O)c1ccco1 | – | -14.5% |
| CCN(CC)CCn1c2ccc(Cl)cc2c2nc(C)sc21 | 23.1 µM (active) | – |
| COC(=O)N1CCC2(CCCN(c3ccncc3)C2)CC1 | – | -23.2% |
| CC1CCCN(CC(O)COCc2ccccc2)C1 (stereo not drawn) | – | 0.169% |
| O=C(Nc1ccc2c(c1)nc1n2CCCCC1)c1cc(S(=O)(=O)N2CCOCC2)ccc1Cl | 14.6 µM (active) | – |
| CC(C)NC(=O)Nc1cccc2c1O[C@H](CN(C)S(=O)(=O)c1cccs1)[C@@H](C)CN([C@H](C)CO)C2=O | – | -28.3% |
| Oc1ccc2ccc3cccc[n+]3c2c1 | – | -17.9% |
| Cc1cc(C(C)(C)C)cc(S(=O)(=O)Nc2ccc(C(=O)O)cc2)c1C | – | -0.652% |
| C#CCOCCOCCOCCNc1nc(N2CCN(C(=O)[C@H](CCCCN)n3cc([C@@H](N)C(C)CC)nn3)CC2)nc(N2CCN(C(=O)[C@H](Cc3ccc(O)cc3)n3cc([C@@H](N)C(C)CC)nn3)CC2)n1 (stereo partly drawn) | – | -1.66% |
| Cc1ccccc1C(=O)N1CCN(c2ccc(NC(=O)c3cccs3)cc2)CC1 | 16.4 µM (active) | – |
| CO[C@H]1[C@H](NC(=O)C(C)C)c2ccccc2C12CCN(Cc1cnc(N(C)C)s1)CC2 | – | 0.79% |
| CC(C)NC(=O)COCc1cc(-c2ccc3c(c2)OCO3)on1 | – | -26.5% |
| CCOC(=O)CCc1c(C)c2ccc(OCc3nn[nH]n3)c(C)c2oc1=O | – | 18.3% |
| COC(=O)[C@@H]1C[C@H](NC(=O)c2ccccc2C(F)(F)F)CN1Cc1cccc(O)c1 | – | -9.99% |
| COc1ccccc1CNC(=O)C1CCN(C(=O)[C@@H]2Cc3ccccc3CN2)CC1 | – | 5.32% |
| CC(=O)NCCc1nc2cc(NC(=O)c3ccccc3)ccc2n1C | – | 11% |
| CC(C)(C)N(Cc1ccccc1)C(=O)c1ccncc1 | – | 8.21% |
| O=C(O)c1cc2c(cc1NC(=O)c1c(F)cccc1Cl)OCCCO2 | – | -9.76% |
| CC(NC(=O)C(=O)N/N=C/c1ccc(Cl)cc1)c1ccccc1 (stereo not drawn) | – | -10.3% |
| COc1cc(OC)cc(C(=O)NCC(=O)N2CCCCCCC2)c1 | – | 3.53% |

Source: PubChem BioAssay AID686978 (National Center for Advancing Translational Sciences (NCATS), 2013)
